From PubChem BioAssay (NCATS)
Records with an inconclusive call do not appear. A call without a number means that no potency is given here. Activity calls are given as the source filed them. The call rests on the fitted dose curve; in most records, active means well fitted cell-killing curve with a large enough effect; inconclusive means small, poorly fitted or top-dose-only effect; inactive means no such curve, though single readings can be large or run the other way.

assay: qHTS of pediatric cancer cell lines to identify multiple opportunities for drug repurposing: Primary screen for SK-N-SH cells (AID 1347098); conditions: SK-N-SH viability, CellTiter-Glo luminescence, 48 h; series mostly up to 57 µM; further: nearly all actives have a fitted effect of over 65% in size
From the text: Drug repurposing or repositioning has been offered as a strategy for drug development in oncology programs. This approach has special potential for childhood cancers and other rare or orphan diseases, where the expected return on new drug development has been a disincentive to pharmaceuticals.
In this project we exploit the poly-pharmacology of drugs to discover new indications via phenotypic screening of a panel of 19 well-characterized cell lines derived from solid tumors seen in children and adolescents. The goal is to identify approved drugs with previously unrecognized anticancer properties that has the potential to reveal new mechanisms and biological processes involved in carcinogenesis or drug resistance. We employed a titration-based paradigm (quantitative high-throughput screening or qHTS), where all compounds were tested at multiple concentrations for their effect on cell viability. Concentration-response curves (CRCs) were derived directly from the primary screen, and both potency and efficacy values were used to identify compounds with robust bioactivity profiles. We screened the NIH Chemical Genomics Center (NCGC) Pharmaceutical Collection (NPC) and Mechanism Interrogation Plate (MIPE) small molecule collections of approved and investigational compounds against these cell lines; and measured metabolically active cells after 48 hours of compound treatment as a proxy for cell viability.
Assay Submitter: Nathalia J. Martinez, National Center for Advancing Translational Sciences, National Institutes of Health, Rockville, MD, USA; email: natalia.martinez@nih.gov
[1] Shen, M et al. Quantitative high-throughput phenotypic screening of pediatric cancer cell lines identifies multiple opportunities for drug repurposing. Oncotarget 2017 Dec 19;9(4):4758-4772. PMID 29435139.
The cells were obtained from University of North Carolina (UNC), Pediatric Preclinical Testing Program (PPT), and Coriell Institute (CI).
qHTS cell viability assay:
Cells were assayed in growth media at a density of 500-1,000 cells/well. Five microliters of cells were dispensed into 1,536-well, white, solid-bottom, TC-treated plates (Greiner Bio One) using a multidrop dispenser and incubated at 37 degrees C, 5% CO2, under a humidified atmosphere for 5 hours. Twenty-three nanoliters of compounds and controls (neutral control DMSO or positive control bortezomib at final concentration of 2.3 µM) were subsequently transferred by Kalypsys pintool. For primary screens, the MIPE collection was tested at 11-point dilutions (final concentrations range from 0.78 nM to 46 µM) and the NPC collection at 8-point dilutions (final concentrations range from 0.59 nM to 46 µM). Compounds tested in follow-up screens were assayed at 11-point dilutions. Cells were incubated for 48 hours, followed by addition of 3 µL of CellTiter-Glo (Promega). After a 15 min incubation at room temperature, samples were analyzed for luminescence intensity using a ViewLux High-throughput CCD imager equipped with clear filters.
Potency means the concentration at half of the fitted maximal effect.

Row | Compound | Potency
1 | CC1CNc2c(cccc2S(=O)(=O)N[C@@H](CCCN=C(N)N)C(=O)N2CC[C@@H](C)C[C@@H]2C(=O)O)C1 (stereo not given in full) | 8.57 µM (active)
2 | CCN1C[C@H](C)n2c(c(O)c3c(=O)n(Cc4ccc(F)c(Cl)c4)nc(C(=O)NC)c32)C1=O | inactive
3 | Cc1cc(OCCCS(C)(=O)=O)cc(C)c1-c1cccc(COc2ccc3c(c2)OC[C@H]3CC(=O)O)c1 | inactive
4 | O=c1[nH]c(=O)n([C@H]2C[C@@H](O)[C@@H](CO)O2)cc1C(F)(F)F | inactive
5 | CN1[C@H]2CC[C@H]1CC(OC(=O)c1c[nH]c3ccccc13)C2 (stereo not given in full) | 24.1 µM (active)
6 | COc1ccc2ccc(=O)oc2c1CC=C(C)C | inactive
7 | COc1ccc(-c2nc3ccc(C4=NNC(=O)CC4C)cc3[nH]2)cc1 (stereo not given) | 15.4 µM (active)
8 | O=C(CO)N1CCC(c2[nH]nc(-c3ccc(Cl)cc3)c2-c2ccncn2)CC1 | inactive
9 | O=C(c1ccc(C(=O)N2CCC(N3CCCC3)CC2)c(Nc2ccccc2)c1)N1CCC(N2CCCC2)CC1 | inactive
10 | OC[C@H]1O[C@@H](O[C@H]2[C@@H](O)[C@@](O)(CO)O[C@@H]2CO)[C@H](O)[C@@H](O)[C@@H]1O | inactive
11 | CC(C)=CCCC(C)=CCCC(C)=CCCC(C)=CCCC(C)=CCCC(C)=CCCC(C)=CCCC(C)=CCCC(C)=CCO | inactive
12 | Cc1ccc(NC(=O)c2cccc(N(C)C)c2)cc1NC(=O)c1ccc(O)cc1 | 15.2 µM (active)
13 | NC(N)=Nc1nc(CSCCC(N)=NS(N)(=O)=O)cs1 | 19.2 µM (active)
14 | CC1=C(CC(=O)O)c2cc(F)ccc2C1=Cc1ccc(S(C)=O)cc1 (stereo not given) | 19.2 µM (active)
15 | Cc1c(C(=O)Nc2ccc(N3C[C@@H](C)O[C@@H](C)C3)nc2)cccc1-c1ccc(OC(F)(F)F)cc1 | 3.41 µM (active)
16 | CN1CC(=O)NC1=NC(=O)Nc1cccc(Cl)c1 | 8.57 µM (active)
17 | O=C1C(CCC(O)c2ccc(F)cc2)C(c2ccc(O)cc2)N1c1ccc(F)cc1 (stereo not given) | inactive
18 | O=[N+]([O-])c1ccc(Nc2ccccc2-c2ccccc2)c2nonc12 | inactive
19 | COc1ccc(-c2ccc3ncc4c(c3c2)n(-c2ccc(N3CCNCC3)c(C(F)(F)F)c2)c(=O)n4C)cn1 | 0.0857 µM (active)
20 | O=C(O)C1=NC(C(=O)O)CC(C=CN2c3cc(O)c(OC4OC(CO)C(O)C(O)C4O)cc3CC2C(=O)O)=C1 (stereo not given) | inactive

Row | Compound | Potency
21 | O=C(O)C1=CO[C@@H](O[C@@H]2O[C@H](CO)[C@H](O)[C@H](O)[C@H]2O)[C@@H]2C(CO)=CC[C@H]12 | 21.5 µM (active)
22 | c1ccc(-c2oc3ncnc(NC[C@@H]4CCCO4)c3c2-c2ccccc2)cc1 | 24.1 µM (active)
23 | OCCn1cc(-c2ccc3c(c2)CCC3=NO)c(-c2ccncc2)n1 | 19.2 µM (active)
24 | CSc1cccc(Nc2ncc3cc(-c4c(Cl)cccc4Cl)c(=O)n(C)c3n2)c1 | inactive
25 | CCc1cc(-c2n[nH]c(C)c2-c2ccc3c(c2)OCCO3)c(O)cc1O | 9.61 µM (active)
26 | Cc1nc2c([nH]1)CCN(C(=O)c1ccc(NC(=O)c3ccccc3-c3ccccc3)cc1)c1ccccc1-2 | inactive
27 | NS(=O)(=O)c1cc(Cl)c(Cl)c(S(N)(=O)=O)c1 | inactive
28 | CNC1CCC(N(Cc2cccc(-c3ccncc3)c2)C(=O)c2sc3ccccc3c2Cl)CC1 (stereo not given) | 24.1 µM (active)
29 | O=C(O)c1nc(=O)[nH]c(=O)[nH]1 | inactive
30 | COc1cc(C=CC(=O)O)ccc1O | inactive
31 | Nc1ncnc2c1ncn2[C@@H]1O[C@H](CO)[C@@H](O)[C@@H]1O | 15.2 µM (active)
32 | CN1CCN2c3ncccc3Cc3ccccc3C2C1 (stereo not given) | inactive
33 | Nc1ccn([C@@H]2O[C@H](CO)[C@@H](O)[C@H]2O)c(=O)n1 | inactive
34 | CCCCC[C@H](O)C=C[C@H]1[C@H](O)CC(=O)[C@H]1CCCCCCC(=O)O | inactive
35 | CC(C)(O)CC(=O)NCCn1ccc2ncnc(Nc3ccc(Oc4cccc(C(F)(F)F)c4)c(Cl)c3)c21 | 1.21 µM (active)
36 | CNC(=O)c1ccc2c(C(=Nc3cccc(CN(C)C)c3)c3ccccc3)c(O)[nH]c2c1 | 21.5 µM (active)
37 | CCCCC(F)(F)[C@@]1(O)CC[C@H]2[C@H](CC(=O)[C@@H]2CCCCCCC(=O)O)O1 | inactive
38 | COc1ccc(-c2cc(=O)c3c(O)cc(O[C@@H]4O[C@H](CO[C@@H]5O[C@@H](C)[C@H](O)[C@@H](O)[C@@H]5O)[C@@H](O)[C@H](O)[C@@H]4O)cc3o2)cc1O | 27.1 µM (active)
39 | NCC1CCC(C(=O)O)CC1 (stereo not given) | inactive
40 | C[C@]12CCC3=C4CCC(=O)C=C4CC[C@@H]3[C@H]1CC[C@@]2(O)CC#N | inactive
